{"source": "PubChem BioAssay", "note": "Values without a mark were called inactive.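 Rule for the calls: active = compounds killing one labelled cell type while sparing the other, by normalised counts and ratio limits, not self-fluorescent; inactive = the rest.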 Square brackets hold non-standard residues; d marks the D form. Side chains are listed from the residue outwards. Peptide text beside a SMILES is read from it. * marks the point of attachment. X2 = CCC(C)C(N)C1=NC(C(=O)*)CS1; Orn = NCCC[CH](N)C(=O)O", "data": [{"experiment": "EMT-state selective cytotoxicity in co-culture – imaging, PC-3E GFP, TEM4-18 mCherry, primary screen (AID 1345086);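 note: normalised mesenchymal count divided by normalised epithelial count so high means epithelial killing; cells exposed to compound for 72 h before imaging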", "details": "PC-3E GFP / TEM4-18 mCherry co-culture, imaging cell counts; at 1 µM; actives lie on both sides; counts scaled to control wells, 1 = unselective", "values": [{"smiles": "COCC1=C(C(=O)OC(C)OC(=O)OC(C)C)N2C(=O)[C@@H](NC(=O)/C(=N/OC)c3csc(N)n3)[C@H]2SC1", "note": "(stereo not given in full)", "red/green cell ratio (normalised)": 1.05}, {"smiles": "C#C[C@]1(OC(C)=O)CCC2C3CCC4=C/C(=N/O)CCC4C3CC[C@@]21CC", "note": "(stereo not given in full)", "red/green cell ratio (normalised)": 0.75}, {"smiles": "CCC(C)C(N)C1=NC(C(=O)NC(CC(C)C)C(=O)NC(CCC(=O)O)C(=O)NC(C(=O)NCCCCC2NC(=O)C(CC(N)=O)NC(=O)C(CC(=O)O)NC(=O)C(Cc3cnc[nH]3)NC(=O)C(Cc3ccccc3)NC(=O)C(C(C)CC)NC(=O)C(CCCN)NC2=O)C(C)CC)CS1", "note": "(stereo not drawn) (cyclo(DNK([Ile-Glu-Leu-X2])[Orn]IFH); configuration not given here)", "red/green cell ratio (normalised)": 0.87}, {"smiles": "C[N+](C)(C)CCOP(=O)([O-])OP(=O)(O)OC[C@H]1OC(n2ccc(N)nc2=O)[C@H](O)[C@@H]1O", "note": "(stereo not given in full)", "red/green cell ratio (normalised)": 1.29}, {"smiles": "CCN[C@@H]1C[C@H](N)[C@@H](O[C@H]2OC(CN)=CC[C@H]2N)[C@H](O)[C@H]1OC1OC[C@](C)(O)[C@H](NC)[C@H]1O", "note": "(stereo not given in full)", "red/green cell ratio (normalised)": 0.96}, {"smiles": "C[C@]12C=CC(=O)C=C1CCC1C2[C@@H](O)C[C@@]2(C)C1CC[C@]2(O)C(=O)COC(=O)CCC(=O)O", "note": "(stereo not given in full)", "red/green cell ratio (normalised)": 0.99}, {"smiles": "O=C(N[C@@H](CO)[C@H](O)c1ccc([N+](=O)[O-])cc1)C(Cl)Cl", "red/green cell ratio (normalised)": 0.9}, {"smiles": "N[C@H](Cc1cc(I)c(Oc2ccc(O)c(I)c2)c(I)c1)C(=O)O", "red/green cell ratio (normalised)": 0.97}, {"smiles": "NC(Cc1c[nH]c2ccccc12)C(=O)O", "note": "(stereo not given)", "red/green cell ratio (normalised)": 1.24}, {"smiles": "O=C(O)C1=C(CSc2nnnn2CS(=O)(=O)O)CS[C@@H]2C(NC(=O)[C@H](O)c3ccccc3)C(=O)N12", "note": "(stereo not given in full)", "red/green cell ratio (normalised)": 0.95}]}]}
